Test results: PubChem BioAssay (NCI)
Values joined by “and” are separate entries in the source; they are usually repeats but may differ in a detail not shown here. Equal entries are not always repeated. The panel holds about 83,000 compounds, 20% with a hit somewhere; the sample as a whole holds those more often.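 Plates (96-well) were seeded with cells, treated with compound at one concentration, and incubated for 48 hours before percent growth was determined.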 Unmarked numbers belong to inactive results. Active and inactive are the calls of the source. How the source made its calls: active means growth percent below 10; inactive means the rest.

Assays:
Assay in all cases: NCI-60 one-dose screen, 48 h (100 = growth as untreated, 0 = no growth, -100 = all killed)
Conditions in all cases: 10 µM unless noted
NCI-H23 lung = tested on: NCI-H23 lung
NCI-H226 lung = tested on: NCI-H226 lung
NCI-H322M lung = tested on: NCI-H322M lung
HOP-62 NSCLC = tested on: HOP-62 NSCLC
NCI-H460 lung = tested on: NCI-H460 lung
HOP-92 NSCLC = tested on: HOP-92 NSCLC
NCI-H522 lung = tested on: NCI-H522 lung
A549/ATCC NSCLC = tested on: A549/ATCC NSCLC
786-0 renal = tested on: 786-0 renal
COLO 205 colon = tested on: COLO 205 colon

Compound	growth (NCI-H23 lung)	growth (NCI-H226 lung)	growth (NCI-H322M lung)	growth (HOP-62 NSCLC)	growth (NCI-H460 lung)	growth (HOP-92 NSCLC)	growth (NCI-H522 lung)	growth (A549/ATCC NSCLC)	growth (786-0 renal)	growth (COLO 205 colon)
C(=NC1CCCCC1)=NC1CCCCC1	106% and 31.1%	103% and 57%	117% and 99.1%	109% and 86.8%	107% and 100%	92.8% and 62.3%	91.8% and 85.2%	111% and 87%	104% and 87.1%	115% and 88.6%
CCC1(CCSC#N)C(=O)NC(=O)NC1=O	91.5%	104%	97.9%	94.9%	107%	85.8%	109%	106%	93.5%	108%
CC12CCC3C(CCC4CC(O)CCC43C)C1CCC2=O (stereo not given)	98.4%	98.1%	102%	95.8%	100%	74.5%	61.9%	94.2%	78.1%	130%
CN(C)[C@@H]1C(=O)C(C(N)=O)=C(O)[C@@]2(O)C(=O)C3=C(O)c4c(O)ccc(Cl)c4[C@@](C)(O)[C@H]3C[C@@H]12	99.6% and 88.6%	93.3% and 95.3%	84.8% and 105%	90.3%	88.9% and 101%	75.7% and 11.8%	79.4% and 32.7%	97%	91.3% and 71.2%	92.8% and 97.8%
C[C@]12CCc3sc(Nc4ccc(O)cc4)nc3C1=CC[C@@H]1[C@@H]2CC[C@]2(C)C(=O)CC[C@@H]12	70.2%	103%	93.4%	92.7%	65.6%	126%	-55.2% (active)	79.3%	-3.03% (active)	38.5%
